Structures are written as SMILES. Some compounds were tested as several samples or in several runs, with calls that do not always agree. Calls of active or inactive are those of the source. The calls were made as follows: active = hit-call score of the fitted dose curve at least 0.9, where 1 is the maximum; inactive = score below 0.9.

Drawing on PubChem BioAssay (EPA / NIEHS), this text covers outcome and AC50 for 39 compounds.

The nature of the experiment: ATG_ISRE_CIS: Attagene CIS-FACTORIAL HepG2 Assay for human Interferon Regulatory Factor 1 (IRF1) binding to an Interferon-Stimulated Response Element (ISRE) (AID 2282948). The following applies: HepG2 ISRE cis-reporter (Attagene), mRNA transcription readout; actives raise or lower the signal. Here is the method:
ATG_CIS is a cell-based, multiplexed-readout assay that uses HepG2, a human liver cell line, with measurements taken at 24 hours after chemical dosing in a 24-well plate.ATG_ISRE_CIS is one of 52 assay component(s) measured or calculated from the ATG_CIS assay. It is designed to make measurements of mRNA induction, a form of inducible reporter, as detected with fluorescence intensity signals by Reverse transcription polymerase chain reaction (RT-PCR) and Capillary electrophoresis technology.Data from the assay component ATG_ISRE_CIS was analyzed into 1 assay endpoint. This assay endpoint, ATG_ISRE_CIS, was analyzed with bidirectional fitting relative to DMSO as the negative control and baseline of activity. Using a type of inducible reporter, measures of mRNA for gain or loss-of-signal activity can be used to understand the reporter gene at the transcription factor-level as they relate to the gene IRF1. Furthermore, this assay endpoint can be referred to as a primary readout, because this assay has produced multiple assay endpoints where this one serves a reporter gene function. To generalize the intended target to other relatable targets, this assay endpoint is annotated to the dna binding intended target family, where the subfamily is interferon regulatory factors.
Human liver HepG2 cells are transiently transfected with multiple reporter transcription units (MRTUs) in 6-well plates using FuGene 6 reagent (Roche; 3 ml FuGene/1 mg DNA). The MRTU constructs are regulated by a cis-regulating element (promoter). […] A major difference between the CIS and TRANS system is that in CIS activities of endogenous TFs are measured, whereas the TRANS assay evaluates changes in activities of exogenous, chimeric NR-Gal4 proteins. […] At the end of 24 hour incubation, total RNA was isolated using TriZol reagent (Invitrogen). The isolated RNA is then reverse-transcribed using oligo(dT) primer and Mo-MLV reverse transcriptase (Invitrogen) with DNAse I (Ambion) treatment for 30 min. The one-tenth of the produced cDNA was amplified by PCR using Taq DNA polymerase (Invitrogen) and two reporter sequence-specific primers. The PCR products were fluorescently labeled by primer extension with 6-arboxyfluorescein (6-FAM) 5'-labeled reporter sequence-specific primer (2 min at 95 C, 20 s at 68 C and 10 min at 72 C) and these products were digested with 5U of HpaI (New England Biolabs) for 2h at 37 C. The fragments were purified using Qiaquick PCR columns (Qiagen), analyzed on an ABI 3130xL genetic analyzer (Applied Biosystems) with peak positions identified by using a set of X-rhodamine (ROX)-labeled MapMarker1000 molecular weight standards (BioVentures). The raw capillary electrophoresis data was processed using Attagraph software (Attagene).
`CCOC(C)=O`: the outcome was inactive.
The same measure, in the same setting: as for `c1cc2cccc3c4cccc5cccc(c(c1)c23)c54`, the entry is “inactive”; as for `NNC(=O)CCCCC(=O)NN`, “inactive”; as for `CCN(CCC#N)c1ccccc1`, “inactive”.
With `CC1=NN(c2ccccc2)C(=O)C1`, the outcome was inactive.
For `CCCCCCCCCC=CCC1CC(=O)OC1=O` (stereo not given), the compound was called inactive.
For `O=C(O)c1cccc(C(=O)O)n1`, the outcome was inactive.
Same read-out and setting: under `CCCCCCOC(=O)c1ccc(O)cc1` stands “inactive”; under `O=C(Nc1cccc([N+](=O)[O-])c1)c1cc2ccccc2cc1O`, “inactive”; under `Oc1cc2ccccc2cc1O`, “inactive”.
The same measure, in the same setting: as for `FC(OC(F)(F)C(F)(F)C(F)(F)F)C(F)(F)F` (stereo not given), the entry is “inactive”; as for `CNNCc1ccc(C(=O)NC(C)C)cc1`, “inactive”.
Same read-out and setting: under `C=COC(=O)C(C)(C)CCCCCC` stands “inactive”; under `NNc1nc(-c2ccc([N+](=O)[O-])cc2)cs1`, “inactive”.
With `COC(=O)CC(C(C)=O)C(=O)OC` (stereo not given), the compound was called inactive.
Turning to `O=S(=O)(O)c1ccc2cc(O)ccc2c1`, the compound was classed as inactive.
With `NCc1cccc(CN)c1`, the call was inactive.
On the same count and under the same terms, under `NS(=O)(=O)O` stands “inactive”; under `CCc1ccccc1O`, “inactive”; under `CCCCCCCCC(C)=O`, “inactive”.
As for `N=C(N)c1ccc(OCCCCCOc2ccc(C(=N)N)cc2)cc1`, the concentration at half-maximal activity (AC50) was 57.9 µM (active).
As for `CCCCCCCCCCCCCCCCCC[N+](C)(C)Cc1ccccc1`, the AC50 is 12.8 µM (active).
Still for that read-out and setting: as for `CCCCCCCCCCCCOC(=O)c1cc(O)c(O)c(O)c1`, the figure is 11.1 µM (active).
On to `CCCCCc1ccc(O)cc1`, for which the outcome was inactive.
In the case of `COCN(COC)c1nc(N(COC)COC)nc(N(COC)COC)n1`, the compound was called inactive.
The same measure, in the same setting: as for `CC(C)(C)C1CCCCC1O` (stereo not given), the entry is “inactive”; as for `O=C(CCCN1CCC(O)(c2ccc(Cl)cc2)CC1)c1ccc(F)cc1`, “inactive”.
As to `O=C1C=CC(=O)N1c1cccc(N2C(=O)C=CC2=O)c1`, the compound was classed as inactive.
Same read-out and setting: as for `C=Cc1ccc(O)c(OC)c1`, the entry is “inactive”; as for `CC(C)C=O`, “inactive”.
As to `COCC1CCC(CO)CC1` (stereo not given), the outcome was inactive.
`CCCCCCCCCCCC(=O)O`: the call was inactive and the concentration at half-maximal activity (AC50) is 146 µM (active).
Turning to `NCCN`, the outcome was inactive.
`OCC(F)(F)C(F)(F)C(F)(F)C(F)(F)C(F)(F)C(F)(F)C(F)(F)C(F)(F)C(F)(F)C(F)(F)C(F)(F)F`: the outcome was inactive.
Turning to `C/C=C/C(=O)C1=C(C)CCCC1(C)C`, the half-maximal activity concentration (AC50) was 69.9 µM (active).
In the case of `CCC(C)c1ccccc1O` (stereo not given), the compound was called inactive.
As to `CC(C)CCOCCC(C)C`, the compound was classed as inactive.
For the compound `CC(C)(C)c1ccc(CCC=O)cc1`, the compound was called inactive.
Same read-out and setting: under `C=CC(C)(CCC=C(C)C)OC(C)=O` (stereo not given) stands “inactive”.

The AC50 is the concentration at which the activity in the assay is half-maximal.
